Hits are enriched below; roughly 9% of the tested compounds scored in any of these assays.
HTT aggregate – mutant huntingtin aggregation inhibition; PC12 HttQ103-GFP aggregates, Acumen cytometry, 40 h; Potency, µM (top dose mostly 46.1 µM), inactives show at the highest dose activity change, negative = inhibition, hits mostly inhibitors; hit rate 1.1% among 220,000; further: on the % scale 0 is the no-effect control and ±100 the full control effect; nearly all actives have a fitted effect of over 60% in size
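Aggregate formation scored by laser-scanning cytometer (488 excitation, 500–530 emission) in lysed PC12 cells expressing Q103-GFP after 100 nM tebufenozide induction; library tested in dose series, with ATPLite reagent added in the multiplex.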
ALDH1A1 inh – ALDH1A1 (human) enzyme inhibition; Potency, µM (top dose mostly 75.3 µM), inactives show at the highest dose activity, negative = inhibition, most hits filed as inhibitors; hit rate 7.3% among 220,000; AID 1030; Purified ALDH1A1, NADH fluorescence, propionaldehyde substrate; P00352; active means well fitted inhibition curve with a large enough effect, not every such curve was filed as active; inconclusive means small, poorly fitted or top-dose-only effect, or another doubt; inactive means no such curve, though single readings can be large or run the other way;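 further: plate controls were no enzyme wells and a reference inhibitor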
Target sequence (P00352 whole entry, looked up): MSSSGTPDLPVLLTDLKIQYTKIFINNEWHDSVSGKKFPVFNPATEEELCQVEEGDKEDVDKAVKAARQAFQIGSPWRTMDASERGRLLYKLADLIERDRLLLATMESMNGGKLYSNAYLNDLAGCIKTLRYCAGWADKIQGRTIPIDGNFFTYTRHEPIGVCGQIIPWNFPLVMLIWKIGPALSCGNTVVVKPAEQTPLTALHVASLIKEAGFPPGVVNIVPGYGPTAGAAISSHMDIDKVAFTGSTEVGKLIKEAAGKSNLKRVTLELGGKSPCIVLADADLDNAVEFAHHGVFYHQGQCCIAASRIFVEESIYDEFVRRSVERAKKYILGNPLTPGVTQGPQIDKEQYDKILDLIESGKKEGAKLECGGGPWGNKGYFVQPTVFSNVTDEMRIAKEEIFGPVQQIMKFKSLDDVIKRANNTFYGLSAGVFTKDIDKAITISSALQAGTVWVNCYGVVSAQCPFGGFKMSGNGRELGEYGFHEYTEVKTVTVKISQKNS
HTT cytoprotect – cytoprotection in Huntington HTT-Q103 PC12 cell model; PC12 HTT-Q103 induced, cytoprotection, ATP luminescence, 40 h; Potency, µM (top dose mostly 56.4 µM), for inactives: cytoprotection (ATP increase), usual class: activators; hit rate 0.14% among 230,000; further: % of control where 0% means no effect; nearly all actives have a fitted effect of over 45% in size
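PC12 cells with ecdysone-inducible HTT exon 1 Q103-GFP, induced with 100 nM tebufenozide and co-treated with library compounds in a dose series (1536-well, 1500 cells/well). Cytoprotection read as ATP content by ATPlite luminescence.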
KinaseGlo FLuc – blocks Kinase-Glo luciferase, a counter-screen artifact; Q27757; Kinase-Glo luciferase, ATP luminescence, 8 min; Potency, µM (top dose mostly 38.3 µM), inactives show at the top dose activity change, negative = inhibition, most hits filed as inhibitors; hit rate 0.28% among 200,000; AID 1379; further: on the % scale 0 is the no-effect control and ±100 the full control effect; nearly all actives have a fitted effect of over 60% in size
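Compounds were added to a substrate mix at pH 7.2 (50 mM imidazole, 10 uM ATP, within the enzyme's linear range), followed by Kinase-Glo detection reagent; luminescence was measured after 8 minutes at ambient temperature.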
Lamin A splicing – LMNA splicing modulation; hit rate 0.01% among 200,000; AID 1487; Potency, µM (series often up to 46.1 µM), inactives show top-dose ratio change, negative = inhibition, most hits filed as inhibitors; HeLa LMNA splicing GFP/RFP minigene ratio, 48 h; active means well fitted inhibition curve with a large enough effect in the signal ratio, with a control signal flat, not every such curve was filed as active; inconclusive means small, poorly fitted or top-dose-only effect, or effect the other way, or a change in a side signal; the % refers to the signal ratio; further: on the % scale 0 is the no-effect control and ±100 the full control effect
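Read-out is the ratio of GFP to DsRed2 object intensity, acquired by 488 nm laser-scanning cytometry on HeLa lamin A-EGFP minigene reporter cells. Compound incubation 48 hrs at 37 °C in Opti-MEM with 2% FBS; DMSO 0.5% final.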
HPGD inh – inhibitors of human 15-hydroxyprostaglandin dehydrogenase (HPGD); P15428; purified HPGD, NADH fluorescence kinetic, PGE2 substrate; Potency, µM, inactives show at the highest dose activity change, negative = inhibition, hits mostly inhibitors; hit rate 4.3% among 150,000; active means well fitted inhibition curve with a large enough effect, not every such curve was filed as active; inconclusive means small, poorly fitted or top-dose-only effect, or another doubt; inactive means no such curve, though single readings can be large or run the other way; further: on the % scale 0 is the no-effect control and ±100 the full control effect
Target sequence (P15428 whole entry, looked up): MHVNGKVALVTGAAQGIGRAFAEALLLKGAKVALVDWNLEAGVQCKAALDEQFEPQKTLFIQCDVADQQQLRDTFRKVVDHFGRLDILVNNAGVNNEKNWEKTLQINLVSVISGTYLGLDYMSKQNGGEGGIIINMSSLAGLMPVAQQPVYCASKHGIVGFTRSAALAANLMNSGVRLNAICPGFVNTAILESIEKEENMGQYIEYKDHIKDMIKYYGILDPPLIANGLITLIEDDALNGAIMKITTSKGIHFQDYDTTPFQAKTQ
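NADH formation kinetics: reaction with 30 uM PGE2 and 1 mM NAD+ (final), 20 nM enzyme, Tris-HCl pH 8 with Tween 20, after 15 min compound preincubation at room temperature. Fluorescence change, last versus first of five reads.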
* marks the source's active call; other numbers are inactive results; ? = inconclusive; / = not tested or not shown; [ ] = another dose, or the depositor's remark. Unless noted, the call rests on the fitted dose curve; in most records, active means well fitted curve in the direction sought with a large enough effect; inconclusive means small, poorly fitted or top-dose-only effect, or another doubt; inactive means no such curve, though single readings can be large; an effect the other way counts as inactive or inconclusive. Potency means the concentration at half of the fitted maximal effect.

SMILES	HTT aggregate	ALDH1A1 inh	HTT cytoprotect	KinaseGlo FLuc	Lamin A splicing	HPGD inh
COc1ccc(CNC(=O)C2CCN(C(=O)[C@@H](CC(C)C)NC(=O)OC(C)(C)C)CC2)cc1	-16%	?	2%[0.074 µM]	-3%	?	-4%
COC(=O)c1cn[nH]c1NC(=S)Nc1ccc(C)cc1Cl	?	7.9µM*	-52%[10 µM]	9%	15%	-27%
CNc1ncc(C(=O)c2ccc(-c3ccccc3)cc2)s1	-11%[9.22 µM]	/	1%[10 µM]	/	/	/
CC1=C(C(=O)Nc2ccccc2)C(c2ccncc2)n2nnnc2N1 (configuration not stated)	-32%	?	-34%	/	0%	/
O=C(Nc1ccccc1)N1CCCN(Cc2ccccc2F)C1	-3%	2%	2%	-4%	4%[0.0737 µM]	25µM*
CC1=CS(=O)(=O)CC1Sc1nc(C)n[nH]1 (configuration not stated)	1%	12%	-26%	0%	-4%[46 µM]	/
COc1ccccc1NC(=O)c1ccc(-c2ccccc2[N+](=O)[O-])o1	4%	7.9µM*	-19%	-1%	/	/
COC(=O)c1c(N)sc(C(=O)N2CCOCC2)c1C	-8%	?	1%	5%	7%	-8%
Cc1ccc(C)c(NC(=O)C2CC3c4ccccc4C2c2ccccc23)c1 (configuration not stated)	-8%	19%	-5%	4%	3%	-1%
CSCCOC(=O)COc1ccc(/C=N/NC(=O)c2nn(C)cc2Cl)cc1	4%	7%	/	-4%	-3%	4µM*
NC(=O)CSc1n[nH]c(-c2ccco2)n1	-15%[9.22 µM]	/	-10%[10 µM]	/	/	/
Cc1ccc(S(=O)(=O)Nc2ccc(O)c(Sc3ncn[nH]3)c2)cc1	/	?	/	-3%	16%[46 µM]	/
CCOc1ccc(C(=O)Nc2ccc(NC(=O)c3cccs3)cc2)cc1[N+](=O)[O-]	-5%	20%	3%[10 µM]	0%	-11%	-10%
O=C(O)CCCc1nc(-c2ccccc2)no1	4%	23%	-24%[0.074 µM]	1%	-4%	-14%
COc1ccccc1-c1ccc(=O)n(CC(=O)Nc2ccc(C(=O)N3CCCC3)cc2)n1	0%	?	-12%	-2%	-5%	14µM*
COc1ccc(C(C)=O)cc1COc1ccccc1[N+](=O)[O-]	-1%	3.2µM*	-34%	3%	?	/
O=c1[nH]c2ccc(Cl)cc2c(-c2ccccc2)c1SC(=S)N1CCOCC1	?	8.9µM*	-51%	17%	12%	20µM*
COc1cc(OC)c(C#N)c(S(=O)Cc2ccccc2)c1 (configuration not stated)	-2%	14µM*	3%	-3%	16%	-4%
Cc1ccc(C2C3CSCC=C3C(C#N)=C(N)C2(C#N)C#N)cc1 (configuration not stated)	?	8.9µM*	-12%[10 µM]	-1%	-12%	-28%
CC(=O)Nc1ccc(NC(=O)c2ccc(CSc3ccccc3)o2)cc1	-11%	-2%	-22%	1%	-3%[46 µM]	/
CC1=C(C(=O)Nc2ccccc2C)C(c2cccs2)NC(=S)N1 (configuration not stated)	-8%	13µM*	13%[10 µM]	0%	-13%	-14%
COc1ccccc1NS(=O)(=O)c1cc(NC(=O)c2cccs2)ccc1N1CCCC1	?	13µM*	-3%[10 µM]	-1%	-16%	8.9µM*
NC(=S)c1ncc(C(F)(F)F)cc1Cl	12%[9.22 µM]	28µM*	-2%[10 µM]	/	/	/
COc1ccc(CC(=O)n2c(CC#N)nc3ccccc32)cc1OC	13%	0%	-12%	-4%	7%[0.0737 µM]	-23%
O=C(O)c1cc2c(ccc3ccccc32)o1	18µM*	-2%	-36%	3%	9%	?
SMILES	HTT aggregate	ALDH1A1 inh	HTT cytoprotect	KinaseGlo FLuc	Lamin A splicing	HPGD inh
O=C(CSc1nnnn1-c1cccc2c1CCCC2)N1CCCC1	-7%	14µM*	-4%[10 µM]	-4%	-7%	-24%
Oc1ccc(CN2CCCc3ccccc32)c2cccnc12	?	10µM*	28%[10 µM]	-2%	?	-9%
[O-]/C(=C(\C(=S)NCc1ccccc1)[n+]1ccccc1)c1ccc(Cl)s1	4%	18µM*	-19%	6%	/	/
C=CCn1nnc2sc3c(c2c1=O)CCC(C)C3 (configuration not stated)	-14%	18µM*	-4%[10 µM]	-4%	11%	-19%
Cc1ccc(-c2nc3ccccc3s2)cc1NC(=O)c1cc(-n2cnnc2)ccc1Cl	22%	?	-10%	-2%	16%	-22%
CCN(CC)c1ccc(C=Nc2ccc(C)cc2)c(O)c1	-13%	?	24%[1.9 µM]	-6%	?	-25%
CCOC(=O)c1c(NC(=O)CC)sc(C(C)=O)c1C	26%	14µM*	-27%[10 µM]	2%	0%	?
CCOC(=O)Cc1csc(NC(=O)COc2ccc(C)cc2)n1	30%[9.22 µM]	-1%	-2%[10 µM]	0%	/	/
c1ccc(-c2cn3c4c(sc3n2)CCCC4)cc1	22%	?	-128%[10 µM]	11µM*	-12%	-29%
O=C(CSCc1c(F)cccc1Cl)NCc1ccncc1	-4%[9.22 µM]	?	-25%[1.9 µM]	-8%	?	/
O=C(NNC(=S)NC(=O)c1ccccc1[N+](=O)[O-])c1ccccc1[N+](=O)[O-]	2%	-11%	16%	-1%	4%	-8%
Clc1ccccc1-c1nnc2sc(-c3ccc4c(c3)OCO4)nn12	-30%	?	24%[1.9 µM]	-1%	-19%	?
CCOC(=O)c1c(CN2CCN(CCO)CC2)n(-c2ccccc2)c2cc(Br)c(O)cc12	0%[9.22 µM]	/	-10%[10 µM]	/	/	/
O=C(CCCCCn1c(=S)[nH]c2ccc(Br)cc2c1=O)NCC1CCCO1 (configuration not stated)	0%[9.22 µM]	-7%	-39%	3%	0%	2.8µM*
CCN(CC)C(=O)c1sc(NC(=O)c2ccc(Br)o2)c(C(=O)OC)c1C	-24%	?	-31%	-4%	16%	16µM*
CN(C)c1nnnn1-c1ccc(Cl)cc1Cl	12%	-6%	-23%	4%	-3%[9.22 µM]	/
CSc1nc2c(c(=O)[nH]1)CCCC2	9%	8%	-6%	0%	7%	-16%
COc1ccc(-c2nc3ccccn3c2C=O)cc1	-36%	?	37%[0.074 µM]	-22%	-4%	-26%
CCCCN1C(=O)/C(=c2\sc3nc(=O)c(-c4ccccc4)nn3c2=O)c2ccccc21	-16%	4.5µM*	-14%	-4%	4%	25µM*
Cc1ccc2nc(Nc3nc(C)cc(-c4ccccc4)n3)[nH]c(=O)c2c1	-12%[9.22 µM]	?	-28%[10 µM]	/	/	/

High-throughput results from PubChem BioAssay.
